Results filed as inconclusive are left out. Activity calls are given as the source filed them. The call rests on the fitted dose curve.
Assay: Primary qHTS to identify inhibitors of SARS-CoV-2 cell entry (AID 1645846); further: nearly all actives have a fitted effect of over 45% in size
Settings: SARS-CoV-2 pseudovirus cell entry assay, luminescence; activity change, negative = inhibition: at 57.1 µM (top of the series) unless noted; series mostly up to 57.1 µM
Procedure, shortened: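 HEK293 cells stably expressing human ACE2, pre-treated 1 h with compound, then infected with MLV particles pseudotyped with Wuhan-Hu-1 spike (C-terminal 19-aa truncation). Luciferase luminescence after 48 h at 37 °C, normalised to spike PP and bald PP.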
Potency means the concentration at half of the fitted maximal effect.

Row | SMILES | Potency | activity change, negative = inhibition
1 | CCc1ccc(/C=C2/SC(=S)NC2=O)cc1 | 31.6 µM (active) | 
2 | N#CNC(=NCCCCCCOc1ccc(Cl)cc1)Nc1ccncc1 |  | -97%
3 | O=C1c2c(O)cc(O)cc2OC(c2ccc(O)c(O)c2)C1O (stereo not given) |  | 4.53%
4 | CN1CCc2c(c3ccccc3n2Cc2ccc(C(=O)NO)cc2)C1 |  | -18.9%
5 | CCN(CC)CCCCNc1ncc2c(n1)N(C)C(=O)N(c1c(Cl)c(OC)cc(OC)c1Cl)C2 | 6.31 µM (active) | 
